In publication PMC4336329 (PLoS ONE, 2015):
About 14,000 (4.5%) of roughly 310,000 compounds showed an effect of 50% or more. Effects have a minus sign here. This excerpt belongs to a sample that is enriched for strong results.

The compounds below were run against human ether-à-go-go-related gene (hERG) potassium channel (human, UniProt Q12809) (assay: primary screen, population patch clamp on CHO cells stably expressing hERG; higher = less effect of the substance).
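Note: peak tail current of the secondary pulse compared with the same well before compound.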

Chain of human ether-à-go-go-related gene (hERG) potassium channel (Q12809 whole entry, looked up): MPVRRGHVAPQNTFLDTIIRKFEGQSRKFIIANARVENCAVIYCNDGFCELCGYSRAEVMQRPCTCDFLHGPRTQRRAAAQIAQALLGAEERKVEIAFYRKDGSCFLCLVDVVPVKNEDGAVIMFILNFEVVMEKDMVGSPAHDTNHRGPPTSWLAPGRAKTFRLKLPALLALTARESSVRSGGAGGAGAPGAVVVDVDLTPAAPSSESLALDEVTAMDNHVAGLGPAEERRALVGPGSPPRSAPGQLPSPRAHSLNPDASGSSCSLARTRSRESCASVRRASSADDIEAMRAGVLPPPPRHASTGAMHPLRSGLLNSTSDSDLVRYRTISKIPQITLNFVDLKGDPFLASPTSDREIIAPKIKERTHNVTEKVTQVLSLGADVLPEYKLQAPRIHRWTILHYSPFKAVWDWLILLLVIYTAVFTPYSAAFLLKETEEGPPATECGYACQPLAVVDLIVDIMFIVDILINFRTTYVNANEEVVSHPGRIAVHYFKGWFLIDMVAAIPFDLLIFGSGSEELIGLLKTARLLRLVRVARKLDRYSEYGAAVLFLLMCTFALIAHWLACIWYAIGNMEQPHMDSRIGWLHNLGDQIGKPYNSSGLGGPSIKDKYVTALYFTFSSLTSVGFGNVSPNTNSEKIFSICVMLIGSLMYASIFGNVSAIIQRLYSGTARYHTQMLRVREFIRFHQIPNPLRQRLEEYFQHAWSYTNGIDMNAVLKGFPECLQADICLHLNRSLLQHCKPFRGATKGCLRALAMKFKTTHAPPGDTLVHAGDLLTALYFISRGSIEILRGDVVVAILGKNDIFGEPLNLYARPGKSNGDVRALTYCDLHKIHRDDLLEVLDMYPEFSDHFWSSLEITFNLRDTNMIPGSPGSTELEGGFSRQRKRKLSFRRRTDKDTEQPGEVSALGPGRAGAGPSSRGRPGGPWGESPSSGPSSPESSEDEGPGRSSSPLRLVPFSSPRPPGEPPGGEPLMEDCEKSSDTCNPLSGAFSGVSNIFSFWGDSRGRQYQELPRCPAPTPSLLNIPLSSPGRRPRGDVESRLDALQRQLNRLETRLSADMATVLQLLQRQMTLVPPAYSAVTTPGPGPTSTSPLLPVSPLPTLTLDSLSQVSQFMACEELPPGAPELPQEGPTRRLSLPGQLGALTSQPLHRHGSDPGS

Compound	hERG current change (%, negative = inhibition) at 10uM
O=c1/c(=C/c2ccco2)sc2nc(-c3ccccc3Br)nn12	12.7%
Cc1ccc(C)c(OCCCN2CCCC2)c1.O=C(O)C(=O)O	-54.9%
CC1CCN(C(=O)CCc2ccc(S(=O)(=O)NC(C)(C)C)cc2)CC1	-5.31%
Cc1cc(C)c(C)c(OCCNCc2ccccc2)c1.O=C(O)C(=O)O	-5.47%
O=C(CSc1n[nH]c(-c2ccccn2)n1)Nc1ccccc1F	-1.74%
CCn1cc(C(=O)N2CCN(c3ccccn3)CC2)c(=O)c2cc(S(=O)(=O)N(C)C3CCCCC3)ccc21	-63.1%
CCN(CC)CCN(C(=O)C1=COCCO1)c1nc2ccc(C)cc2s1.Cl	-78.3%
C[N+](C)(CC#Cc1ccccc1)CC(=O)c1ccc(Cl)cc1	-28.3%
CN1CCN(C(=O)Nc2cccc(-c3ccccc3)c2)CC1	-3.63%
COc1ccccc1CN1CCCC(CNC(=O)c2cccc3ccccc23)C1 (stereo not drawn)	-47.8%
O=S(=O)(O/N=C1\CCCc2ccccc21)c1ccccc1	7.59%
COc1ccc(N2CCN(C(=O)c3ccc4c(c3)CCN4S(=O)(=O)c3ccccc3)CC2)cc1	-23.2%
CN(CCCC(=O)NC1CC(C)(C)NC(C)(C)C1)S(=O)(=O)c1ccc([N+](=O)[O-])cc1	12.5%
COc1ccccc1NC(=S)N(CCN1CCCCCC1)Cc1cccs1	-55.3%
CC(=O)c1cnc2c(-c3ccc(Cl)cc3)cnn2c1C	-1.45%
CN1CCN(C(=O)c2ccc3c(c2)N(Cc2cccc(Cl)c2)C(=O)c2ccccc2S3(=O)=O)CC1	10.8%
CCN(CC)CCN(C(=O)C1=COCCO1)c1nc2cc3c(cc2s1)OCO3.Cl	-72%
CC(=O)Nc1ccc(S(=O)(=O)N(C)S(=O)(=O)c2ccc(F)cc2)cc1	-63.3%
O=C(NCCN1CCCCC1)/C(=C/c1ccco1)NC(=O)c1ccccc1	-40.6%
Cc1cccc(C)c1OCC(O)CN1CCN(c2ccccn2)CC1 (stereo not drawn)	-35.5%
O=C(Oc1ccc([N+](=O)[O-])cc1)N1CCC(N2CCCCC2)CC1	-65.4%
CCCCCCCCC1=NCCc2c1[nH]c1ccccc21.Cl	-79.2%
Cc1nn(C)c(C)c1CCC(=O)N1CCCC(N2CCN(c3ccc(F)cc3)CC2)C1 (stereo not drawn)	-12.5%
COc1ccc(S(=O)(=O)NCc2ccc(C(=O)N(C)Cc3ccco3)cc2)cc1	-19.1%
O=C(NCc1cccnc1)C1CCCN(S(=O)(=O)c2ccc(Cl)cc2)C1 (stereo not drawn)	-26.9%
O=C(O)/C=C/c1cn(-c2ccccc2)nc1-c1ccccc1	3.71%
CC(C)Oc1ccc(S(=O)(=O)N2CCOCC2)cc1NC(=O)CC1OC(=O)c2ccccc21 (stereo not drawn)	-25%

Compound	hERG current change (%, negative = inhibition) at 10uM
Cc1ccc(-c2ccc(=O)n(CC(=O)NCCN(CC(C)C)CC(C)C)n2)cc1	-16.3%
O=C1CC(=C(c2ccccc2)c2ccccc2)C(=O)N1CCCN1CCN(c2cccc(Cl)c2)CC1	1.35%
Cc1cccc(C)c1NC(=O)CN(C)C(=O)C1CCN(c2ncnc3sc(C)c(C)c23)CC1	-46.7%
CCCc1cc(-n2ccnc2C)n2c(nc3ccccc32)c1C#N	0.616%
Cc1cccc(-c2noc(-c3ccc(F)cc3)n2)c1	15.1%
O=C(NCCOc1ccc(Cl)cc1)C1CC(=O)N(c2ccc3c(c2)OCCO3)C1 (stereo not drawn)	-27.9%
O=C(Nc1nnc(SCC(=O)N2CCOCC2)s1)C1CC(=O)N(c2ccc(F)cc2)C1 (stereo not drawn)	15%
O=C(NCCCN1CCCC1=O)c1cccc(C(F)(F)F)c1	-3%
Cl.NC(N)=NC(N)=Nc1cccc(Cl)c1	-2.14%
CC1(C)CC(C(CCN(Cc2ccccc2)C(=O)c2ccco2)c2ccc(F)cc2)CCO1 (stereo not drawn)	-10.4%
Cc1ccnc2nc(C(=O)Nc3ccc4c(c3)OCO4)nn12	-2.98%
CC1C(c2ccccc2)=NNc2nc3c(c(=O)n(C)c(=O)n3C)n21 (stereo not drawn)	3.99%
CC(C)N1CCC(N2CCN(Cc3ccc(Oc4ncccn4)cc3)CC2CCO)CC1 (stereo not drawn)	23.9%
CCSc1nnc(NC(=O)C2CCCCC2C(=O)OCC(F)(F)C(F)F)s1 (stereo not drawn)	17.9%
Cl.O.O=C(c1ccc(F)cc1)C1CCN(CCn2c(=S)[nH]c3ccccc3c2=O)CC1	-68.9%
Clc1ccc(Cn2ncc3c(N4CCCC4)ncnc32)cc1	-56.7%
O=C(NCCCN1CCCC1=O)c1cc(NS(=O)(=O)c2ccc(F)cc2)cc(NS(=O)(=O)c2ccc(F)cc2)c1	-4.88%
CSc1cccc(NC(=S)N2CCC(c3ccccc3)C2)c1 (stereo not drawn)	7.54%
Cc1nc(C(=O)NC2CC2)sc1C1(C)CC(c2ccccc2)=NO1 (stereo not drawn)	-8.63%
Cc1ccc(NC(=O)Nc2nnc(Cc3ccc(F)cc3)s2)cc1	14%
CCCCN(CC)CCNC(=O)Cn1cc2c(n1)-c1c(oc(C(=O)N3CCCC3)c1C)CC2	-27.9%
Cc1nc2cc(NCc3ccc(Cl)cc3)ccc2n1C	-70.6%
Cn1nc(-c2ccc(NCCO)c([N+](=O)[O-])c2)c2ccccc2c1=O	-2.29%
O=C(c1ccc(-n2cncn2)c([N+](=O)[O-])c1)N1CCN(S(=O)(=O)c2ccccc2F)CC1	-45.1%
O=C(Nc1ccc2c(c1)OCO2)c1nn(-c2ccccc2)c(=O)c2ccccc12	11%
C=CCN1C(=O)/C(=C\c2cccc(OC(=O)c3ccco3)c2)SC1=S	2.37%
CCOC(=O)C(NC(=O)Cc1ccccc1)(Nc1cc(C)on1)C(F)(F)F (stereo not drawn)	3.97%
